Out of some 5,500 compounds screened, about 2,000 (36%) were called active. About 18% were inconclusive and are not listed. Cut-off read from the data, not from the text of the source: active = normalized growth mostly below about 0.91 (no sharp cut-off); inconclusive = no clear call, values can overlap the other calls; inactive = mostly above about 0.92. The list shows a part of the results.
Test: chemical genetic growth profiling, strain panel (AID 1159580);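 note: tested at 20 µM; growth read once vehicle control cultures reached saturation at 30 °C; 1 = growth at the plate median or of vehicle wells; lower values mean less growth of the strain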
Details: growth OD

Measured: normalized growth

CCOC(=O)/C=C(\C)OP(=O)(OC)OC
inactive: S. cerevisiae deletion strains, locus YAL013W, strain DEP1, hits give low values 0.973 | S. cerevisiae deletion strains, locus YBR021W, strain FUR4, hits give low values 1.02 | S. cerevisiae deletion strains, locus YBR229C, strain ROT2, hits give low values 0.948 | S. cerevisiae deletion strains, locus YCL029C, strain bik1, hits give low values 0.989 | S. cerevisiae deletion strains, locus YDL035C, strain GPR1, hits give low values 0.981 | S. cerevisiae deletion strains, locus YDL074C, strain BRE1, hits give low values 0.937 | S. cerevisiae deletion strains, locus YDL101C, strain DUN1, hits give low values 0.967 | S. cerevisiae deletion strains, locus YDL134C, strain PPH21, hits give low values 0.989 | S. cerevisiae deletion strains, locus YDL185W, strain tfp1, hits give low values 0.983 | S. cerevisiae deletion strains, locus YDL192W, strain arf1, hits give low values 0.992 | S. cerevisiae deletion strains, locus YDR101C, strain arx1, hits give low values 1 | S. cerevisiae deletion strains, locus YDR150W, strain NUM1, hits give low values 0.989 | S. cerevisiae deletion strains, locus YDR162C, strain NBP2, hits give low values 0.982 | S. cerevisiae deletion strains, locus YDR318W, strain mcm21, hits give low values 0.987 | S. cerevisiae deletion strains, locus YDR388W, hits give low values 1.01 | S. cerevisiae deletion strains, locus YDR502C, strain sam2, hits give low values 0.996 | S. cerevisiae deletion strains, locus YEL061C, strain CIN8, hits give low values 0.99 | S. cerevisiae deletion strains, locus YER110C, hits give low values 0.992 | S. cerevisiae deletion strains, locus YER155C, strain BEM2, hits give low values 0.984 | S. cerevisiae deletion strains, locus YER167W, strain BCK2, hits give low values 0.988 | S. cerevisiae deletion strains, locus YGL078C, strain dbp3, hits give low values 1.01 | S. cerevisiae deletion strains, locus YGL086W, strain mad1, hits give low values 0.993 | S. cerevisiae deletion strains, locus YGL248W, strain PDE1, hits give low values 0.977 | S. cerevisiae deletion strains, locus YGR078C, strain PAC10, hits give low values 0.983 | S. cerevisiae deletion strains, locus YGR135W, strain pre9, hits give low values 0.988 | S. cerevisiae deletion strains, locus YGR229C, strain SMI1, hits give low values 0.984 | S. cerevisiae deletion strains, locus YGR252W, strain gcn5, hits give low values 0.998 | S. cerevisiae deletion strains, locus YHR030C, strain SLT2, hits give low values 0.99 | S. cerevisiae deletion strains, locus YHR079C, strain IRE1 (second series), hits give low values 1 | S. cerevisiae deletion strains, locus YHR094C, strain hxt1, hits give low values 1.01 | S. cerevisiae deletion strains, locus YHR129C, strain ARP1, hits give low values 0.974 | S. cerevisiae deletion strains, locus YHR200W, strain rpn10, hits give low values 0.994 | S. cerevisiae deletion strains, locus YIL066C, strain RNR3, hits give low values 0.985 | S. cerevisiae deletion strains, locus YIL073C, strain SPO22, hits give low values 1.03 | S. cerevisiae deletion strains, locus YIL125W, strain kgd1, hits give low values 0.993 | S. cerevisiae deletion strains, locus YIR030C, strain dcg1, hits give low values 0.996 | S. cerevisiae deletion strains, locus YJL095W, strain BCK1, hits give low values 0.994 | S. cerevisiae deletion strains, locus YJL134W, strain LCB3, hits give low values 0.987 | S. cerevisiae deletion strains, locus YJL168C, strain set2, hits give low values 0.991 | S. cerevisiae deletion strains, locus YJL187C, strain SWE1 (second series), hits give low values 0.983 | S. cerevisiae deletion strains, locus YJR043C, strain POL32, hits give low values 0.985 | S. cerevisiae deletion strains, locus YJR075W, strain HOC1, hits give low values 0.983 | S. cerevisiae deletion strains, locus YKL009W, strain mrt4, hits give low values 0.947 | S. cerevisiae deletion strains, locus YKL068W, hits give low values 0.998 | S. cerevisiae deletion strains, locus YKL085W, strain MDH1 (second series), hits give low values 0.989 | S. cerevisiae deletion strains, locus YKL085W, strain MDH1, hits give low values 0.989 | S. cerevisiae deletion strains, locus YKL190W, strain CNB1, hits give low values 0.995 | S. cerevisiae deletion strains, locus YKR001C, strain vps1, hits give low values 1 | S. cerevisiae deletion strains, locus YLR039C, strain RIC1, hits give low values 0.976 | S. cerevisiae deletion strains, locus YLR058C, strain SHM2, hits give low values 0.981 | S. cerevisiae deletion strains, locus YLR102C, strain apc9, hits give low values 0.993 | S. cerevisiae deletion strains, locus YLR262C, strain YPT6, hits give low values 0.977 | S. cerevisiae deletion strains, locus YLR268W, strain sec22, hits give low values 0.998 | S. cerevisiae deletion strains, locus YLR330W, strain CHS5, hits give low values 0.986 | S. cerevisiae deletion strains, locus YLR342W, strain FKS1 (second series), hits give low values 1.02 | S. cerevisiae deletion strains, locus YLR371W, strain rom2, hits give low values 0.996 | S. cerevisiae deletion strains, locus YLR418C, strain cdc73, hits give low values 1.01 | S. cerevisiae deletion strains, locus YML016C, strain PPZ1, hits give low values 0.986 | S. cerevisiae deletion strains, locus YML032C, strain rad52, hits give low values 1 | S. cerevisiae deletion strains, locus YML124C, strain tub3, hits give low values 1 | S. cerevisiae deletion strains, locus YMR078C, strain ctf18, hits give low values 0.999 | S. cerevisiae deletion strains, locus YMR223W, strain ubp8, hits give low values 0.996 | S. cerevisiae deletion strains, locus YMR263W, strain SAP30, hits give low values 0.987 | S. cerevisiae deletion strains, locus YMR307W, strain GAS1, hits give low values 1.04 | S. cerevisiae deletion strains, locus YNL067W, strain RPL9B, hits give low values 0.982 | S. cerevisiae deletion strains, locus YNL128W, strain TEP1, hits give low values 0.951 | S. cerevisiae deletion strains, locus YNL153C, strain GIM3, hits give low values 0.985 | S. cerevisiae deletion strains, locus YNL233W, strain BNI4, hits give low values 0.997 | S. cerevisiae deletion strains, locus YNL250W, strain rad50, hits give low values 0.983 | S. cerevisiae deletion strains, locus YNL271C, strain bni1, hits give low values 1 | S. cerevisiae deletion strains, locus YNL298W, strain CLA4, hits give low values 1.01 | S. cerevisiae deletion strains, locus YNL307C, strain MCK1, hits give low values 1.01 | S. cerevisiae deletion strains, locus YNL322C, strain KRE1, hits give low values 0.977 | S. cerevisiae deletion strains, locus YNR052C, strain pop2, hits give low values 0.996 | S. cerevisiae deletion strains, locus YOL006C, strain TOP1, hits give low values 0.926 | S. cerevisiae deletion strains, locus YOL012C, strain htz1 0.854 | S. cerevisiae deletion strains, locus YOL147C, strain pex11, hits give low values 1.01 | S. cerevisiae deletion strains, locus YOR061W, strain CKA2, hits give low values 0.961 | S. cerevisiae deletion strains, locus YOR069W, strain VPS5, hits give low values 0.99 | S. cerevisiae deletion strains, locus YOR136W, strain idh2, hits give low values 0.993 | S. cerevisiae deletion strains, locus YOR144C, strain elg1, hits give low values 0.997 | S. cerevisiae deletion strains, locus YOR184W, strain ser1, hits give low values 1.01 | S. cerevisiae deletion strains, locus YOR316C, strain cot1, hits give low values 0.981 | S. cerevisiae deletion strains, locus YPL055C, strain LGE1, hits give low values 0.975 | S. cerevisiae deletion strains, locus YPL241C, strain CIN2, hits give low values 0.993 | S. cerevisiae deletion strains, locus YPR119W, strain clb2, hits give low values 1 | S. cerevisiae deletion strains, locus YPR141C, strain kar3, hits give low values 0.991 | S. cerevisiae deletion strains, locus YPR163C, strain tif3, hits give low values 1.01 | S. cerevisiae deletion strains, locus YPR167C, strain met16, hits give low values 0.995 | S. cerevisiae deletion strains, strain wtn01, hits give low values 1 | S. cerevisiae strains, strain wild type, hits give low values 0.985
